Among the data in PubChem BioAssay AID602261 (Sanford-Burnham Center for Chemical Genomics, 2012) are inhibition values, retold here.

Structures are written as SMILES. Among all 360,000 compounds or so, about 2,400 (0.67%) were called active. Only a selection was taken, and actives are over-represented in it overall. Unmarked numbers belong to inactive results.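 Rule for the calls: active = compounds whose normalised, plate-corrected inhibition of enzyme fluorescence in the single-dose primary screen is 50% or more; inactive = the rest.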

Sequence of Fatty acid synthase (Homo sapiens) (P49327 whole entry, looked up, the tested form may be a part): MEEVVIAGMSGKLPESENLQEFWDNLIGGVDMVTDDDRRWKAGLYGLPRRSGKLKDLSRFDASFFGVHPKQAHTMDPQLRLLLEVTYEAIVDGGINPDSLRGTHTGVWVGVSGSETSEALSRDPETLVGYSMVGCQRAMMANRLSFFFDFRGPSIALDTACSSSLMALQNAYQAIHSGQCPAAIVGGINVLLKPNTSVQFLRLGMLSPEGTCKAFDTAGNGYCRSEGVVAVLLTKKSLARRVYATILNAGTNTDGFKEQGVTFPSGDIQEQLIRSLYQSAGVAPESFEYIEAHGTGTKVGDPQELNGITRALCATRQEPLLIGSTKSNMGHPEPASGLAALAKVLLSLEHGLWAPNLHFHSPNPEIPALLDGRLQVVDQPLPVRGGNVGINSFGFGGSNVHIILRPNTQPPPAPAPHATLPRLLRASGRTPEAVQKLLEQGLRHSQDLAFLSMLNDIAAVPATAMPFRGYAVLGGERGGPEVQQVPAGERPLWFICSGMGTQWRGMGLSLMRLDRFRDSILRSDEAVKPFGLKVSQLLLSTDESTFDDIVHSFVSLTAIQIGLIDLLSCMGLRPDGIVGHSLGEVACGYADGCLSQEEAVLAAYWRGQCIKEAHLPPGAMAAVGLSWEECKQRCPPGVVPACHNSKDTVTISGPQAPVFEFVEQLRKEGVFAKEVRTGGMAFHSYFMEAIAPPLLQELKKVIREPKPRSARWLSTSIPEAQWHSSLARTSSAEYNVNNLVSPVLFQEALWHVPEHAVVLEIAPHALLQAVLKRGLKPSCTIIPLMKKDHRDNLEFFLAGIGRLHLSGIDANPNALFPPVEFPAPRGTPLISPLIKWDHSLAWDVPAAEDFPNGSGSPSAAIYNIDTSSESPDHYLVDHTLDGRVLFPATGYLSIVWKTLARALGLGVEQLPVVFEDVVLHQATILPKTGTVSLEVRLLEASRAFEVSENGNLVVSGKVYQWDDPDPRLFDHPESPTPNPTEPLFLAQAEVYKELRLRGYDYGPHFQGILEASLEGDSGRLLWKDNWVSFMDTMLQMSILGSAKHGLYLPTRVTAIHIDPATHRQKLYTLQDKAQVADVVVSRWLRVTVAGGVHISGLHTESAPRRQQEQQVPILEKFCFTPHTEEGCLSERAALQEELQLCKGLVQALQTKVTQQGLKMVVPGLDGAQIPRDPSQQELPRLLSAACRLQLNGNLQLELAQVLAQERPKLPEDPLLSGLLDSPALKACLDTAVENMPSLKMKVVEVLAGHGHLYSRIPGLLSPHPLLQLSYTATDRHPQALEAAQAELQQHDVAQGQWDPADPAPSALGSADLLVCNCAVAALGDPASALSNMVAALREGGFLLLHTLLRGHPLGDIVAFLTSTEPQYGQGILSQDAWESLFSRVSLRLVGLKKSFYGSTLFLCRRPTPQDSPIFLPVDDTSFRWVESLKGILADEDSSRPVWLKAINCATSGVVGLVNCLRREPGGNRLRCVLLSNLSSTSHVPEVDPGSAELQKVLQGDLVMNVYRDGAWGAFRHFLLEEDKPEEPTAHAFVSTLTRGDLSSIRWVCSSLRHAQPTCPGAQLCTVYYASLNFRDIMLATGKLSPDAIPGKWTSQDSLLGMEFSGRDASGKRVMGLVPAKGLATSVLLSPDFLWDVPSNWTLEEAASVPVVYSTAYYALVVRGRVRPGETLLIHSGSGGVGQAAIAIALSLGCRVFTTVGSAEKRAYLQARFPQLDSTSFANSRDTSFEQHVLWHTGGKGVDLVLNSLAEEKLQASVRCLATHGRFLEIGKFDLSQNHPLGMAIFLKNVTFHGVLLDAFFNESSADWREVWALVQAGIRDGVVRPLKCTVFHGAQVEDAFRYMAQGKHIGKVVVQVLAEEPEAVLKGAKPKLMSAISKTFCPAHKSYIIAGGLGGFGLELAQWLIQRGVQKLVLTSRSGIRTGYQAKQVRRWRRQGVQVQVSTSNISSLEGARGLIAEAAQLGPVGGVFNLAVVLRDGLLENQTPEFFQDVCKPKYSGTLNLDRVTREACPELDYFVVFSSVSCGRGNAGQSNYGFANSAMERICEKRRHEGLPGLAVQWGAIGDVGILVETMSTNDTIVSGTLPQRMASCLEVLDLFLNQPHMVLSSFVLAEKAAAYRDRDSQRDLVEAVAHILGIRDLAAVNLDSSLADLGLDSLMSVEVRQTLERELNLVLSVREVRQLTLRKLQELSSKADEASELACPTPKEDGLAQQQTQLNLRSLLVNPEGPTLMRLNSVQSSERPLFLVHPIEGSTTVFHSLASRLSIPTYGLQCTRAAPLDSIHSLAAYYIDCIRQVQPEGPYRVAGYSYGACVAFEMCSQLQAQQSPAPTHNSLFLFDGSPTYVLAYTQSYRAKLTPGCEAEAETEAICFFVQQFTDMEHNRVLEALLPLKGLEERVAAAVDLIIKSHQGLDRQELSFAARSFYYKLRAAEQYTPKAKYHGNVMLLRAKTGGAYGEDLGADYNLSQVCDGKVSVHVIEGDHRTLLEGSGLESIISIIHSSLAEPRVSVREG

This experiment has as its target Fatty acid synthase (Homo sapiens) (UniProt P49327). In words: FAS thioesterase domain inhibitors, primary screen, biochemical, fluorescence intensity, uHTS (AID 602261).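 Note: 0% = DMSO with enzyme and 100% = substrate without enzyme.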 The following applies: recombinant FAS-TE, OMFH fluorogenic substrate, fluorescence endpoint; at 15 µM; hits give high values.
As for `COc1cc(C2C(C(=O)OCCC#N)=C(C)NC3=C2S(=O)(=O)c2ccccc23)cc(OC)c1OC` (stereo not drawn), the inhibition (as a rule, the relative decrease from the control value, in per cent) is -7.7%.
The same measure for `CC(NC(=O)C1CCC(CNc2c(N3CCOCC3)c(=O)c2=O)CC1)c1ccccc1` (stereo not drawn): 3.6%; for `O=C(Cn1nnc2ccccc2c1=O)Nc1cc(C(F)(F)F)ccc1N1CCOCC1`: 5.9%; for `Cc1ccc(S(=O)(=O)N2CC[C@H]3[C@@H](C2)C(=O)C[C@@H](c2ccccc2)N3S(=O)(=O)c2ccc(C)cc2)cc1`: 79.6% (active).
With `Cc1ccc(C2SCC(=O)N2c2ccccc2)cc1` (stereo not drawn), the inhibition was -5.6%.
The same measure for `O=C(Cc1ccccc1)NNS(=O)(=O)c1ccc([N+](=O)[O-])cc1`: 11.1%.
With `CCCOC(=O)c1ccc(N2C(=O)c3ccccc3C2=O)cc1`, the inhibition was -2.6%.
Take `Cc1nc2ccccc2nc(=O)c1NNc1ccc([N+](=O)[O-])cc1`: the inhibition is -7.2%.
For the compound `CSCCC(NC(=O)COc1ccccc1)C(=O)OCC(=O)c1cc2ccccc2o1` (stereo not drawn), the inhibition was 70.7% (active).
On to `Cc1ccc(N2C(=O)N3[C@@H]4c5ccccc5OC[C@@H]4[C@@H](c4ccccc4)[C@@]3(C)C2=O)cc1`, for which the inhibition was 48.3%.
The same measure for `COc1c(C)cc(C(O)c2ncc(-c3cccc(C(F)(F)F)c3)[nH]2)cc1C` (stereo not drawn): 7.9%; for `CCOC(=O)Cn1nnnc1C`: -1.8%; for `Cc1cccc(NC(=O)c2cc([N+](=O)[O-])ccc2N2CCN(C)CC2)c1`: 56.8% (active).
The same measure for `CCCCCN(C(=O)CCC(=O)OCC(=O)NC1CCC(C)CC1)c1c(N)n(CCCC)c(=O)[nH]c1=O` (stereo not drawn): -3.8%.
Under `O=C(NCc1ccccc1)C1CCCN(c2nc3ccsc3c(=O)s2)C1` (stereo not drawn) stands -1.5%.
Consider `O=C1[C@H]2[C@@H](c3ccc(Cl)cc3)N3C(=O)N(c4cccc(F)c4)C(=O)[C@@]3(Cc3ccccc3)[C@H]2C(=O)N1C1CCCCC1`, for which the inhibition was 92.2% (active).
With `COc1ccc(-c2cc(=O)oc3cc(OCC(=O)N(C)C4CCS(=O)(=O)C4)ccc23)cc1` (stereo not drawn), the inhibition is -3.1%.
Turning to `CCOC(=O)CN1C(=O)C(=O)c2cc(C)ccc21`, the inhibition is -7%.
Under `O=C(Nc1cccc(Cl)c1)c1cc([N+](=O)[O-])ccc1N1CCN(CCO)CC1` stands 68.1% (active).
The same measure for `Cc1c(C(=O)N2CCCC2)c(S(=O)(=O)NCC(C)c2ccccc2)c(C)n1C` (stereo not drawn): 2.1%; for `O=S(=O)(Nc1cccc(-n2cnnn2)c1)c1cnc(Cl)c(Cl)c1`: 56.8% (active); for `CCN(CCCNC(=O)CSc1cc(=O)n(C)c2cc(Cl)ccc12)Cc1ccccc1`: 1.5%.
Under `COc1ccc(C(c2nnnn2Cc2cccs2)N2CCN(c3ccccc3)CC2)cc1OC` (stereo not drawn) stands 14.2%; under `Cc1ccc(C)c2[nH]c(=O)c(CCNC(=O)CC(C)C)cc12`, -6.6%.
For `CCc1nc2c(OCc3ccc(Cl)cc3Cl)cccn2c1N(C)C(=O)C(C)C`, the inhibition is 9.4%.
The same measure for `COc1ccc(NC2=CC(=S)NC(C)(C)C2)cc1`: -11%; for `Cc1cc([N+](=O)[O-])nn1Cc1ccc(F)cc1`: -0.9%.
`N#CCCN(C(=O)COC(=O)C1CCN(c2ccc(C(F)(F)F)cn2)CC1)c1ccc(F)cc1`: the inhibition was 18.7%.
`O=C(Nc1nnc(SCc2c(Cl)cccc2Cl)s1)C1CCCO1` (stereo not drawn): the inhibition is 0.2%.
Turning to `COc1ccc([N+](=O)[O-])cc1NC(=O)CC1SC(=Nc2cccc(C)c2C)N(/N=C(\C)c2ccc(C)cc2)C1=O` (stereo not drawn), the inhibition was 75.8% (active).
For `CCN(C(=O)CSc1ncnc2c1cnn2-c1ccccc1)C1CCS(=O)(=O)C1` (stereo not drawn), the inhibition was 57.4% (active).
Turning to `CC(C)CN(C(=O)CSc1ncnc2sccc12)C1CCS(=O)(=O)C1` (stereo not drawn), the inhibition is -7.9%.
The same measure for `O=C(CN1CCCCC1)N1c2ccccc2Sc2ccc(C(F)(F)F)cc21`: 11.9%; for `Cn1cc(S(=O)(=O)N2CCC(Cc3ccccc3)CC2)c(=O)n(C)c1=O`: -7.6%.
Under `O=C(Oc1cccc(N2C(=O)C3C4c5ccccc5C(c5ccccc54)C3C2=O)c1)c1ccco1` (stereo not drawn) stands 64.1% (active); under `Cc1ccc(Oc2cc(NC(=O)CCCn3nc(C)c([N+](=O)[O-])c3C)cc([N+](=O)[O-])c2)cc1`, 30.9%; under `O=C(Nc1ccc(N2C(=O)c3cccc4cccc(c34)C2=O)cc1)c1ccc(N2CCCCC2)c([N+](=O)[O-])c1`, 56.4% (active).
As to `Cc1ccccc1-n1c(C)cc(/C=N/NC(=O)c2ccc(CN3CCOCC3)cc2)c1C`, the inhibition was -7.5%.
With `CC(C)(C)OC(=O)NCCCCCNC(=O)c1nc[nH]c1C(=O)NCc1ccccc1`, the inhibition was 8.2%.
Take `COc1cc(/C=C(/NC(=O)c2ccccc2)C(=O)Nc2cccc(O)c2)c([N+](=O)[O-])cc1OC`: the inhibition is -3.8%.
The same measure for `CCN1CCN(c2nc(Nc3cc(OC)ccc3OC)nc(Nc3cc(OC)ccc3OC)n2)CC1`: 32.9%; for `CC(C)C[C@H](NC(=O)NCCc1ccc(Cl)cc1)C(=O)O`: -6.2%.
The same measure for `COc1cccc2c1CCC(NC(C)=O)C2=O` (stereo not drawn): -7.2%.
For the compound `CSc1n[nH]c(=S)n1N`, the inhibition is -4.3%.
Under `NC1=NC(=O)C2(COC(c3ccccc3Cl)OC2)S1` (stereo not drawn) stands -3.8%; under `COc1cc(C(=O)OC2CCOC2=O)c([N+](=O)[O-])cc1OC` (stereo not drawn), -3.6%; under `CCN(CC)CCNC(=O)c1ccc(NS(=O)(=O)c2ccc3c(c2)OCCO3)cc1`, -4.3%.
`CC(NC(=O)c1ccco1)c1ccc2c(c1)OCO2` (stereo not drawn): the inhibition was -6.5%.
For the compound `O=C1N(c2ccc(Cl)cc2)C(c2ccc(Cl)cc2)N2CCCN12` (stereo not drawn), the inhibition is 21.3%.
As for `CC1(C)Cc2nc3sc4c(SCC(=O)NC(c5ccccc5)c5ccccc5)ncnc4c3cc2CO1`, the inhibition is -7.6%.
Under `CN(C)C(CNC(=O)Cc1ccc([N+](=O)[O-])cc1)c1ccccc1` (stereo not drawn) stands 3.9%.
In the case of `CCCCOC(=O)NCN1C(=O)C2C3C=CC(C3)C2C1=O` (stereo not drawn), the inhibition was -2.4%.
The same measure for `O=c1oc(-c2ccco2)nc2sc3c(c12)CCCCC3`: 59.2% (active).
